From the supplement of paper PMC3334620
In all, about 33,000 sequences were measured (“E-score (-0.5 to 0.5)”: median about -0.016, highest 2% from about 0.3 on). The sample holds the highest values, similar sequences and a random draw of the others, so the mix is not that of the screen.

target: T1, Yer184c (UniProt P39961); test: PBM E-score (8-mer binding enrichment) (E-score (-0.5 to 0.5)); higher = stronger / more preferred TF binding; settings: protein concentration: 100 nM; construct: GST-full length
T1 sequence: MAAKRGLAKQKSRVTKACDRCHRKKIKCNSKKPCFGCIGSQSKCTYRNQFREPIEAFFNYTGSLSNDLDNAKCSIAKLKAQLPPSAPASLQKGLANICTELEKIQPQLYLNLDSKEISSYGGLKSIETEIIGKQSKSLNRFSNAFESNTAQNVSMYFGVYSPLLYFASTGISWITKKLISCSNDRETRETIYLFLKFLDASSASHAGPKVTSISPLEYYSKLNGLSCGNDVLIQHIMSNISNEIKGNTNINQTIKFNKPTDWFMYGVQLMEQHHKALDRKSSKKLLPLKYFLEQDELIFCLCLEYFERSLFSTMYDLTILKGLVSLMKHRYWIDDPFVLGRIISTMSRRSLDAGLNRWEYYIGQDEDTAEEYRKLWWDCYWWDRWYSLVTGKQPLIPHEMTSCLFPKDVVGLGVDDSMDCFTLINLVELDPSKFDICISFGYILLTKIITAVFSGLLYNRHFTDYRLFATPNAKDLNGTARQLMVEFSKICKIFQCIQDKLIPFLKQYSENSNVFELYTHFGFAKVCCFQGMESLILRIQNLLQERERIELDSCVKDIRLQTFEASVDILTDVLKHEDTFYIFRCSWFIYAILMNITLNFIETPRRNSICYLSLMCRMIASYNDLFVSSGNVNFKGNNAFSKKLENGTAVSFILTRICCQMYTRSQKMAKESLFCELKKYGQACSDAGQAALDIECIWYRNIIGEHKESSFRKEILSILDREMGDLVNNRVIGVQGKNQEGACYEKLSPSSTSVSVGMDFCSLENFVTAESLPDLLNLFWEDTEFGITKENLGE
Method: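 Universal 'all 10-mer' protein binding microarrays (Agilent AMADID 015681) probed with GST-tagged S. cerevisiae TFs (full-length or DBD) made by in vitro transcription/translation (PURExpress), about 100-200 nM. Bound TF was detected with fluorescent anti-GST. Each ungapped 8-mer (which stands for itself and its reverse complement) is scored by the PBM enrichment score (E-score), a modified Wilcoxon-Mann-Whitney statistic from -0.5 to +0.5, computed with the Universal PBM Analysis Suite. Scale: above 0.35 generally sequence-specific binding.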

First: CACCGGCC
Second: AACCGGCA
The “PBM E-score” value of the first is lower: 0.177 for the first, 0.238 for the second.

Going from AACCGGCG to AACCGACG, the “PBM E-score” value falls from 0.306 to 0.189.

Going from CACCGGCG to AACCGGCC, the “PBM E-score” value rises from 0.238 to 0.318.

First: ATATGAAT
Second: ATACTCGA
The “PBM E-score” value of the first is higher: 0.156 for the first, -0.0376 for the second.

Going from AAGTCCCC to TAAAAGTA, the “PBM E-score” value rises from -0.18 to 0.161.

Compared with AGAGAGTG, CTCTCATA is higher in “PBM E-score” value: -0.158 for the first, -0.0704 for the second.

Compared with GAGGGAGC, CGAGGTTC is higher in “PBM E-score” value: -0.277 for the first, 0.116 for the second.

Going from GCCGAGGC to CCCGAGGA, the “PBM E-score” value falls from 0.386 to 0.0175.

Going from GCCGAGGA to CCCGAGCC, the “PBM E-score” value falls from 0.335 to 0.155.

Going from CCCGAGGC to TCCGAGGA, the “PBM E-score” value rises from -0.013 to 0.196.

First: ACCGAGGC
Second: ACCGAGCC
The “PBM E-score” value of the first is lower: -0.0788 for the first, 0.221 for the second.

First: GCCGAGCC
Second: AGCGGTGC
The “PBM E-score” value of the first is higher: 0.34 for the first, -0.168 for the second.

Compared with AATTGCGC, CGGATCAC is higher in “PBM E-score” value: 0.16 for the first, 0.277 for the second.

First: ATATATTG
Second: CTATATAG
The “PBM E-score” value of the first is higher: 0.0957 for the first, -0.109 for the second.

First: ATATATTC
Second: ATATATAG
The “PBM E-score” value of the first is higher: 0.319 for the first, 0.282 for the second.

First: CTTTATAA
Second: ATATATAT
The “PBM E-score” value of the first is lower: 0.0517 for the first, 0.336 for the second.

Going from ATTTATAC to ATTTATAA, the “PBM E-score” value rises from 0.28 to 0.326.

Compared with ATATATAC, CTATATAC is lower in “PBM E-score” value: 0.317 for the first, 0.247 for the second.

Going from CTATATTC to GTATATAC, the “PBM E-score” value falls from -0.0128 to -0.0816.

Compared with AGTAGCCG, GTGACATA is lower in “PBM E-score” value: 0.198 for the first, 0.121 for the second.

First: CTTTACCC
Second: CCTGAAAC
The “PBM E-score” value of the first is lower: 0.00954 for the first, 0.15 for the second.

First: AATACTGT
Second: GAAGCAAA
The “PBM E-score” value of the first is higher: 0.188 for the first, -0.0663 for the second.

Compared with CAGCCTCG, GGCTTAAC is lower in “PBM E-score” value: -0.0314 for the first, -0.0348 for the second.

Going from CTATATAA to TTATATAA, the “PBM E-score” value rises from 0.0877 to 0.225.

Compared with ATATATAA, ATATAACC is lower in “PBM E-score” value: 0.339 for the first, -0.0755 for the second.

Going from CTATAACA to ATATAACA, the “PBM E-score” value rises from -0.0394 to 0.309.

Compared with AGATGGGA, GAGGCTGA is higher in “PBM E-score” value: -0.194 for the first, -0.172 for the second.

Going from ACAGGGGA to CCAGTCGG, the “PBM E-score” value rises from -0.249 to -0.0574.

Compared with AATTATCC, AATTATCG is higher in “PBM E-score” value: 0.116 for the first, 0.305 for the second.

Compared with ATATATCG, ATATATCC is higher in “PBM E-score” value: 0.312 for the first, 0.318 for the second.

Compared with AGATATCC, ATATATCA is higher in “PBM E-score” value: 0.0863 for the first, 0.115 for the second.

Going from CTATATCC to AATTATCA, the “PBM E-score” value rises from -0.119 to 0.221.

Going from AAATATCG to AAGTATTC, the “PBM E-score” value falls from 0.194 to 0.0574.

Compared with CGTAAGCA, AGCTAGCC is higher in “PBM E-score” value: -0.252 for the first, -0.0869 for the second.

Going from AAGGTGAA to CAGCAAAA, the “PBM E-score” value rises from -0.0939 to -0.0176.

Compared with CCATACCA, ATTGAGTA is higher in “PBM E-score” value: -0.145 for the first, 0.191 for the second.

First: CGGACAAG
Second: AGGACAAA
The “PBM E-score” value of the first is higher: 0.234 for the first, 0.136 for the second.

Going from CGGACGAC to GGGACGAA, the “PBM E-score” value falls from 0.23 to 0.0852.

First: CGGACAAA
Second: GGGACAAC
The “PBM E-score” value of the first is higher: 0.353 for the first, -0.0988 for the second.

Compared with CGGACAAC, CGGACGAA is lower in “PBM E-score” value: 0.373 for the first, 0.353 for the second.

Going from AGGACAAC to CATCGAAG, the “PBM E-score” value falls from 0.0373 to -0.0421.

Compared with ACTTAACA, ATGCTCTG is lower in “PBM E-score” value: -0.00053 for the first, -0.178 for the second.

Compared with AATGGCCG, ATGAAGGC is lower in “PBM E-score” value: 0.0612 for the first, -0.0969 for the second.

Compared with CGTCCCGA, GATCTGAC is lower in “PBM E-score” value: 0.0521 for the first, -0.0541 for the second.

Going from ATTGCCGC to GTTGCCCA, the “PBM E-score” value falls from 0.162 to -0.0158.

Compared with GCTGCCGA, CTTGCCGA is lower in “PBM E-score” value: 0.292 for the first, 0.22 for the second.

Going from ATTGCCCA to ATTGCCGA, the “PBM E-score” value rises from -0.102 to 0.311.

Going from ATTGCCAG to GTTGCCGA, the “PBM E-score” value rises from -0.0205 to 0.373.

First: ATTGCCGG
Second: TCCTGCGA
The “PBM E-score” value of the first is higher: 0.348 for the first, 0.00447 for the second.

Going from GGCCAACA to GCTGTTAC, the “PBM E-score” value falls from -0.0401 to -0.0967.

First: CTTAGCAA
Second: TCCTGCAA
The “PBM E-score” value of the first is higher: 0.0294 for the first, -0.0596 for the second.

First: AGGCATAT
Second: ACGCCAGA
The “PBM E-score” value of the first is higher: 0.0107 for the first, -0.132 for the second.

Compared with TAACCGGA, CAACCGCC is lower in “PBM E-score” value: 0.279 for the first, -0.042 for the second.

Compared with GAACCGGA, CAACCGCG is lower in “PBM E-score” value: 0.349 for the first, 0.306 for the second.

Compared with CAACCGGG, CTACCGGC is lower in “PBM E-score” value: 0.14 for the first, 0.0792 for the second.

Going from CAACCGCA to GAACCGGC, the “PBM E-score” value rises from 0.0386 to 0.18.

First: CAACCGGC
Second: CAACCGAA
The “PBM E-score” value of the first is higher: 0.323 for the first, 0.258 for the second.

First: CAACCGGA
Second: CAACCGAC
The “PBM E-score” value of the first is higher: 0.373 for the first, 0.238 for the second.

Compared with CTCTAACA, AGTTCGAT is lower in “PBM E-score” value: 0.0218 for the first, -0.0396 for the second.

Going from AGGTGAAC to ACGTTGCT, the “PBM E-score” value rises from -0.112 to -0.0994.

Compared with CGGATGGA, ATCACAAT is lower in “PBM E-score” value: 0.207 for the first, 0.0634 for the second.

Compared with CAAGCGCA, CCCACCTA is lower in “PBM E-score” value: 0.0414 for the first, -0.241 for the second.

Compared with GGTATCAA, AAACCGGG is higher in “PBM E-score” value: -0.0802 for the first, 0.0839 for the second.

First: AAACCGGT
Second: AAACCGCC
The “PBM E-score” value of the first is higher: 0.216 for the first, 0.147 for the second.

First: AAACCGGC
Second: AAACCGGA
The “PBM E-score” value of the first is higher: 0.313 for the first, 0.306 for the second.

Going from AGACCGGC to ATTTAGAC, the “PBM E-score” value falls from 0.128 to 0.121.

Going from AAAACCCG to GAAGCCGA, the “PBM E-score” value rises from 0.163 to 0.287.

Compared with CAAGCCTG, CAAGCCGC is higher in “PBM E-score” value: -0.271 for the first, -0.0146 for the second.

First: AAAGCCGT
Second: CAAGCCCA
The “PBM E-score” value of the first is higher: 0.262 for the first, -0.326 for the second.

Compared with AAAGCCGG, AAAGCCGA is lower in “PBM E-score” value: 0.351 for the first, 0.174 for the second.

First: AAAGCCGC
Second: CAAGCCGG
The “PBM E-score” value of the first is lower: 0.188 for the first, 0.327 for the second.

First: CAAGCCGA
Second: TAAGCCGA
The “PBM E-score” value of the first is lower: 0.324 for the first, 0.369 for the second.

Compared with CCAGCCGA, CTCACAAG is lower in “PBM E-score” value: 0.205 for the first, -0.177 for the second.

Compared with AAGGTCGG, TAGGTGAA is higher in “PBM E-score” value: -0.018 for the first, 0.0169 for the second.

Going from CACCAACA to GGCTATCA, the “PBM E-score” value rises from -0.23 to 0.131.

GCTCGGAA and TCTCGGAA are the same in “PBM E-score” value: 0.334 for the first, 0.334 for the second.

Compared with ACTCGGAT, ACTCGGAA is higher in “PBM E-score” value: 0.268 for the first, 0.341 for the second.

Compared with TGTCGGAA, GCTCGGTA is lower in “PBM E-score” value: 0.163 for the first, 0.129 for the second.

First: ACTCGGAC
Second: GCTCGGAC
The “PBM E-score” value of the first is higher: 0.208 for the first, 0.187 for the second.

Going from CCTCGGAA to GCAGCAGC, the “PBM E-score” value falls from 0.28 to -0.0995.

Going from CCATAGCG to CGGTCTCA, the “PBM E-score” value rises from -0.124 to 0.0469.

First: GGACGCCA
Second: CCTCTTCA
The “PBM E-score” value of the first is lower: -0.224 for the first, -0.18 for the second.

Going from ACTCTCGA to ATTCTCGA, the “PBM E-score” value rises from -0.0924 to 0.0246.

Compared with ACTCTCGC, ATTCTCGG is higher in “PBM E-score” value: -0.169 for the first, 0.345 for the second.

First: ACTCTCGG
Second: ATTCTCGC
The “PBM E-score” value of the first is higher: 0.344 for the first, -0.192 for the second.

Compared with ACCACGAT, AGTTATGG is lower in “PBM E-score” value: -0.0131 for the first, -0.0312 for the second.
